Sampled rows, rich in hits. Any-hit rate of the full collection: about 2.8%.
CF NFkB block = inhibitors of PAF-induced NF-kB signaling, primary screen, cell-based, GFP fluorescence, uHTS; actives 0.86% (n = 360,000); inhibition, % at 5 µM; KKLEB NF-kB-GFP reporter, GFP fluorescence overnight;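 active = at least 50% inhibition at 5 µM, scaled per plate between neutral and stimulator controls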;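 also: PAF is a Pseudomonas aeruginosa culture filtrate used as stimulus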
Peg3 prom inh = Peg3 promoter-driven luciferase inhibitors, primary screen, cell-based, HeLa, luciferase luminescence; HeLa PEG-Prom luciferase reporter, overnight; inhibition, % at 20 µM; actives 1.7% (n = 360,000); AID 588405, 2011;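 active = inhibition of at least 50% at 20 µM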
TRPM1 prom inh = inhibitors of MITF-dependent TRPM1 promoter reporter, primary screen, cell-based, SK-MEL-5, single point, luciferase. actives 0.83% (n = 330,000). SK-MEL-5 TRPM1 promoter luciferase, 24 h. AID 488899, 2010. inhibition, % at 12.5 µM;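 active = mean inhibition across replicates of 60% or more, whatever share of single replicates reaches that level; inconclusive = some that reach 60%, reason not given; inactive = mean inhibition across replicates below 60%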
HIF-2a block = HIF-2a reporter inhibitors, primary screen, luminescence, 786-0 RCC cells. 786-0 RCC cells HIF-2a reporter, luciferase luminescence, overnight. inhibition, % at 18.8 µM. actives 0.72% (n = 360,000);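 active = inhibition of the luminescence signal of 40% or more relative to plate controls, in a single-dose primary screen at 18.75 µM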
Shn3 3UTR inh = reduction of Shn3 3'UTR firefly luciferase signal, primary screen, Schnurri-3 inhibitor project, cell-based, Clone20 osteoblasts, set 2 | inhibition, % at 12.5 µM | AID 588674, 2011 | Clone20 osteoblast Shn3 3'UTR firefly luciferase, 24 h | actives 0.52% (n = 360,000);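 active = mean inhibition of at least 75% with every replicate also reaching 75%; inconclusive = mean inhibition at least 75% but some replicate below; inactive = mean inhibition below 75%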
KKLEB tox = cytotoxicity in KKLEB CF airway cells, primary screen, cytotoxicity control for CF NF-kB inhibitor project, cell-based, uHTS, fluorescence assay plates; KKLEB CF airway cells viability, ATPlite luminescence, overnight; stronger effect = lower value; cells stimulated with P. aeruginosa culture filtrate; activity change (cytotoxicity), % at 5 µM; actives 0.36% (n = 360,000);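 active = corrected activity change at or below -50% at 5 µM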
Hits are given with their value; . = inactive; ? = inconclusive; / = no result given.

SMILES | CF NFkB block | Peg3 prom inh | TRPM1 prom inh | HIF-2a block | Shn3 3UTR inh | KKLEB tox
O=C(Nc1ccn(CCCNCCCN2CCCC2=O)c(=O)n1)OCc1ccccc1 | . | . | . | . | . | .
O=C(CC1(O)C(=O)N(Cc2ccccc2)c2ccccc21)c1ccncc1 (stereo not given) | . | . | . | . | . | .
NC(=S)NN=Cc1nccc2c(N)cccc12 | . | . | / | . | 86.1 | .
COc1cccc(CNc2nc(NC(C)C)nc3ccsc23)c1OC | . | . | / | . | . | .
CN(CC(=O)Nc1ccccc1Cl)C(=O)CN1C(=O)C2CCCCC2C1=O (stereo not given) | . | . | . | . | . | .
COc1cc(/C=N\NC(=O)c2ccc(-c3ccccc3)cc2)cc(OC)c1O | . | . | . | . | . | .
CCn1cc(C(=O)NCCCN2CCCC(C)C2)c(=O)c2cc(S(=O)(=O)N3CCc4ccccc4C3)ccc21 (stereo not given) | . | . | . | . | . | .
O=C(Cc1csc(Nc2nc(=S)[nH]c3ccccc23)n1)N1CCN(c2cccc(Cl)c2)CC1 | . | 82 | 78 | . | . | .
Nc1ccc(NC(=O)c2ccccc2)c2c1C(=O)c1ccccc1C2=O | 61 | . | . | . | . | -53
Cc1ccc(N(CC(=O)NCc2ccc(Cl)cc2)S(C)(=O)=O)cc1 | . | . | . | . | . | .
CN(Cc1cnn(Cc2ccccc2)c1)C(=O)CN=C1NS(=O)(=O)c2ccccc21 | . | . | / | . | . | .
CC1CCCC(NCC(O)COC(c2ccc(F)cc2)c2ccc(F)cc2)C1C (stereo not given) | . | 104.3 | 85.5 | . | . | .
O=C(Nc1nnc(SCC(=O)N2CCCc3ccccc32)s1)c1ccc2ccccc2c1 | . | . | . | . | . | -50
CCOc1ccc(OCCC(=O)OCC(=O)N2CCN(S(=O)(=O)c3ccc(Cl)cc3)CC2)cc1 | 84 | . | . | . | . | .
CCC1C(=O)C(C)(C)C(=O)OC1c1ccc([N+](=O)[O-])cc1 (stereo not given) | . | . | . | . | . | .
CC(=O)O[C@H]1CC[C@@]2(C)C(=CC[C@H]3[C@@H]4CC[C@H](C(C)=O)[C@@]4(C)CC[C@@H]32)C1 | . | . | . | . | 87 | .
CCc1cccc(NC(=O)CCS(=O)(=O)c2ccc(Br)cc2)c1 | . | . | . | . | . | .
O=C(Nc1nc(OCC(F)(F)F)cnc1/C=C\c1ccccc1)c1ccccc1 | . | . | / | . | . | .
CCC(=O)Nc1cc2nn(-c3ccc(C)cc3)nc2cc1C | . | 62 | . | . | . | .
COc1ccccc1CNC(=O)COC(=O)c1cc2ccccc2o1 | . | . | . | . | . | .
COc1ccccc1NS(=O)(=O)c1ccc2ccccc2c1 | . | . | . | . | . | .
CC(=O)OCC(=O)C1(O)CCC2C3CCC4=CC(=O)C=CC4(C)C3(F)C(O)CC21C (stereo not given) | 73 | . | . | . | . | .
Cc1cc(C)c(OCCCCNCc2ccccc2)c(Cl)c1 | . | 53 | . | . | . | .
c1ccc(CNc2nc(NCCc3ccncc3)c3sccc3n2)cc1 | . | 54 | / | . | . | .
C=C1C[C@H](O[C@@H]2O[C@H](CO)[C@@H](O)[C@H](O)[C@H]2O)[C@@H]2[C@H](OC(=O)[C@H]2C)[C@H]2[C@H](C)[C@H](O)C[C@@H]12 | . | . | . | . | . | .
SMILES | CF NFkB block | Peg3 prom inh | TRPM1 prom inh | HIF-2a block | Shn3 3UTR inh | KKLEB tox
CN1CCc2c(sc(NC(=O)C3CCCN3S(=O)(=O)c3ccc(Cl)s3)c2C(N)=O)C1 (stereo not given) | . | . | . | . | . | .
CCOC(=O)C1(CC2CCCCO2)CCN(C(=O)NCc2ccccc2)CC1 (stereo not given) | . | . | . | . | . | .
Cc1c(C(=O)N/N=C/c2cccc(O)c2)nnn1-c1nonc1N | . | . | . | . | . | .
COC(=O)C(Sc1ccc(Cl)cc1)C1SC(=S)N(Cc2ccccc2)C1=O (stereo not given) | 58 | . | / | . | . | .
CC(=O)c1ccc(NC(=O)COC(=O)CCc2ccc(S(=O)(=O)N3CCOCC3)cc2)cc1 | . | . | . | . | . | .
Cc1ccc(S(=O)(=O)Nc2ccc3c4c(cccc24)CC3)c(C)c1 | . | . | . | . | . | .
CC1=C(CC(=O)c2ccc(Cl)cc2)C(=O)c2ccccc2C1=O | 65 | . | . | . | . | .
COc1cccc(C(=O)OCC(=O)NC23CC4CC(CC(C4)C2)C3)c1 | . | . | . | . | . | .
CC(=O)c1cccc(NC(=O)C2Cc3c(-c4cccc(C(C)=O)c4)ccnc3O2)c1 (stereo not given) | . | . | / | . | . | .
Oc1cccc(Nc2c3ccccc3nc3ccccc23)c1 | . | 75.9 | . | . | . | .
CC(C)CC(NC(=O)c1ccc(Cl)cc1)C(=O)OCC(=O)c1ccc2c(c1)NC(=O)CO2 (stereo not given) | . | 84 | . | . | 87 | .
Cc1ccc(NC(=O)CSc2nsc(SCC(=O)Nc3ccc(C)cc3C)c2C#N)c(C)c1 | . | 77 | . | . | . | .
Cc1ccc(S(=O)(=O)NCc2ccc(C(=O)N3CCN(c4ccc([N+](=O)[O-])cc4)CC3)cc2)cc1 | . | . | . | . | 90 | .
Cc1noc2ncnc(Sc3ccc(Br)cc3)c12 | . | 99 | . | . | . | .
Cc1c(NC(=S)Nc2ccc(Cl)cc2)c(=O)n(-c2ccccc2)n1C | . | . | . | . | . | .
COc1ccc(NS(=O)(=O)c2cc(NC(=O)/C=C/c3cccs3)ccc2N2CCOCC2)cc1 | . | 50 | . | . | . | .
COc1ccc(N2CCN(CCC(=O)c3ccc4ccccc4c3)CC2)cc1 | . | 103.8 | . | . | . | .
CC(=O)ON=C1C=CC(=C(C#N)c2ccccc2)C=C1 | 80 | . | / | . | . | .
COc1cc([N+](=O)[O-])ccc1NC(=O)CCS(=O)(=O)c1ccc2c(c1)n(C)c(=O)c(=O)n2C | . | . | . | . | . | .
COc1cccc(CNc2nc(NCC3CC3)nc3ccsc23)c1OC | . | . | / | . | 82 | .
CCCCOC(=O)C1=C(C)N(C)C(=O)NC1c1cc2c(cc1Br)OCO2 (stereo not given) | . | . | / | . | . | .
CCOC(=O)[C@]12CCCC=C1N(CCC1=CCCCC1)C(=O)[C@H](CC(=O)NCC1CCCCC1)C2 | / | / | / | . | / | /
CC1CCCCN1C(=O)COC(=O)/C=C/c1ccc2ccccc2n1 (stereo not given) | . | . | . | . | . | .
CC(=O)Nc1ccc(OS(=O)(=O)c2ccccc2C)cc1 | . | . | . | . | . | .
